The campaign covered roughly 220,000 compounds. About 820 (0.37%) were called active. The sample holds actives, similar compounds and a random draw of the others, so the mix is not that of the screen. Unmarked numbers belong to inactive results. Rule as the data show it: active = fluorescence above about 47; inactive = the rest.
Assay: green autofluorescence of compounds with avidin beads – biophysical, 488/530 nm, flow cytometry, artefact control, profiling panel (AID 1775)
Settings: compound fluorescence 488/530 nm, at 10 µM, hits give high values

Which fluorescence (KMESF) does the source give for `O=C(c1ccco1)N1CCN(c2cccc(Cl)c2)CC1` here?
Its fluorescence (KMESF) is 13.

For `Cc1ccc(OCC(=O)Nc2ccc(-c3nnc(-c4ccco4)o3)cc2)cc1`, which fluorescence (KMESF) is on record?
The fluorescence (KMESF) was 50 (active).

Which fluorescence (KMESF) does the source give for `O=C(/C=C/c1ccc(Cl)c([N+](=O)[O-])c1)c1ccc(O)cc1` here?
The fluorescence (KMESF) was 6.

Which fluorescence (KMESF) does the source give for `Cn1c(SCC(=O)N2CCCc3ccccc32)nc2ccccc2c1=O` here?
Its fluorescence (KMESF) is 4.

For `CCOC(=O)c1sc(NC(=O)CSc2n[nH]c(CC)n2)nc1C`, which fluorescence (KMESF) is on record?
Its fluorescence (KMESF) is 15.

With `CCN1CCN(Cc2c(O)ccc3c(=O)c(-c4ccc(OC)c(OC)c4)c(C(F)(F)F)oc23)CC1` as the molecule, how does the fluorescence (KMESF) read?
Its fluorescence (KMESF) is 16.

With `Cc1ccccc1C(OCCN(C)C)C1CCCCC1` (centres undefined) as the molecule, how does the fluorescence (KMESF) read?
The fluorescence (KMESF) was 13.

Which fluorescence (KMESF) does the source give for `CCOC(=O)c1nc(C)n(-c2ccc(Cl)cc2Cl)n1` here?
The fluorescence (KMESF) was 8.

For `CN(C)c1ccc(/C=C/C(=O)c2ccc(C(C)(C)C)cc2)cc1[N+](=O)[O-]`, which fluorescence (KMESF) is on record?
The fluorescence (KMESF) was 57 (active).

With `O=C(Nc1ccccc1)c1cccnc1Nc1ccccc1` as the molecule, how does the fluorescence (KMESF) read?
The fluorescence (KMESF) was 8.

Which fluorescence (KMESF) does the source give for `CC(C)Cn1c(CN(Cc2ccccc2)Cc2ccccc2)nc2c1c(=O)n(C)c(=O)n2C` here?
The fluorescence (KMESF) was 8.

For `Cc1cc(N2CCN(c3ccc(F)cc3)CC2)n2ncnc2n1`, which fluorescence (KMESF) is on record?
The fluorescence (KMESF) was 9.

With `Nc1c(-c2ccc(F)cc2)cnn1C1CCS(=O)(=O)C1` (centres undefined) as the molecule, how does the fluorescence (KMESF) read?
The fluorescence (KMESF) was 7.

For `O=C(Nc1ccccc1Cl)c1ccccc1S(=O)(=O)c1ccccc1[N+](=O)[O-]`, which fluorescence (KMESF) is on record?
Its fluorescence (KMESF) is 11.

With `C=CC1C(OC2OC(CO)C(O)C(O)C2O)OC=C(C(=O)OC)C1CC1CC(=O)CC(CC(=O)CCc2ccc(O)cc2)O1` (centres undefined) as the molecule, how does the fluorescence (KMESF) read?
Its fluorescence (KMESF) is 8.

For `CCCCN(Cc1ccccc1)C(=O)C1CCN(Cc2sccc2C)CC1`, which fluorescence (KMESF) is on record?
The fluorescence (KMESF) was 5.

With `Cc1ccc2c(C)c(C(=O)N3CCC(N4CCC(C(=O)NC5CC5)CC4)CC3)oc2c1` as the molecule, how does the fluorescence (KMESF) read?
Its fluorescence (KMESF) is 8.

Which fluorescence (KMESF) does the source give for `CCc1ccccc1NC(=O)Cc1cn(C)c2ccccc12` here?
The fluorescence (KMESF) was 10.

With `Cc1c(CN2CCC(C)CC2)c(=O)n(-c2ccccc2)n1C` as the molecule, how does the fluorescence (KMESF) read?
Its fluorescence (KMESF) is 9.

Which fluorescence (KMESF) does the source give for `Cc1ccc(S(=O)(=O)/N=C(/NC(=S)Nc2c(C)n(C)n(-c3ccccc3)c2=O)c2ccccc2)cc1` here?
Its fluorescence (KMESF) is 53 (active).

Which fluorescence (KMESF) does the source give for `O=C(c1ccc(F)cc1)N1CCC(n2nnc3ccccc32)CC1` here?
Its fluorescence (KMESF) is 34.

Which fluorescence (KMESF) does the source give for `COc1ccc(CCNC(=O)C2CC3Cn4c(nc5cc(C)c(C)cc54)C3N2C)cc1` (centres undefined) here?
The fluorescence (KMESF) was 8.

With `O=C(NC1CC1)c1ccc(-c2ccccc2)cc1` as the molecule, how does the fluorescence (KMESF) read?
Its fluorescence (KMESF) is 11.

Which fluorescence (KMESF) does the source give for `O=C(/C=C/Nc1ccccc1)c1cnc(-c2ccccc2)s1` here?
The fluorescence (KMESF) was 49 (active).

For `CCCc1nc(SCC(=O)Nc2ccc(S(=O)(=O)N(C)C)cc2)c2ccccc2n1`, which fluorescence (KMESF) is on record?
Its fluorescence (KMESF) is 1.

Which fluorescence (KMESF) does the source give for `Cc1nc(-c2ccc(Cl)cc2)sc1C1(C)CC(c2ccccc2F)=NO1` (centres undefined) here?
The fluorescence (KMESF) was 7.

With `COc1ccc(Nc2ncc(F)c(N3CCOCC3)n2)cc1` as the molecule, how does the fluorescence (KMESF) read?
Its fluorescence (KMESF) is 5.

Which fluorescence (KMESF) does the source give for `Cc1ccc2nc(-c3cccnc3)c(NC3CCCC3)n2c1` here?
Its fluorescence (KMESF) is 9.

For `Cc1nnc(OCC(=O)NCCC2=CCCCC2)c2ccccc12`, which fluorescence (KMESF) is on record?
The fluorescence (KMESF) was 20.

With `Fc1ccccc1C(c1nnnn1Cc1ccc2c(c1)OCO2)N1CCN(Cc2ccccc2)CC1` (centres undefined) as the molecule, how does the fluorescence (KMESF) read?
The fluorescence (KMESF) was 5.

Which fluorescence (KMESF) does the source give for `COC(=O)CNC(=O)c1ccc(OC2CCN(C(=O)C3CC3)CC2)cc1` here?
The fluorescence (KMESF) was 7.

With `O=C(/C=C/c1ccco1)Nc1cccc(-c2nc3ccccc3[nH]2)c1` as the molecule, how does the fluorescence (KMESF) read?
Its fluorescence (KMESF) is 9.

For `CC(=O)N/N=C(\C)c1ccc(Br)cc1Br`, which fluorescence (KMESF) is on record?
The fluorescence (KMESF) was 173 (active).

For `CN(C)c1ccc(/C=C/C(=O)c2ccc(O)cc2)cc1[N+](=O)[O-]`, which fluorescence (KMESF) is on record?
The fluorescence (KMESF) was 6.

For `Cc1ccc(-c2cn(S(=O)(=O)c3cccc([N+](=O)[O-])c3)nc2N)cc1`, which fluorescence (KMESF) is on record?
The fluorescence (KMESF) was 2.

For `COC(=O)CSc1ccc2nnc(CCNS(=O)(=O)c3ccc(C)cc3)n2n1`, which fluorescence (KMESF) is on record?
The fluorescence (KMESF) was 4.

Which fluorescence (KMESF) does the source give for `COc1cc(N2CCCC2)c(OC)cc1/C=C(/C#N)c1cccc(Br)c1` here?
Its fluorescence (KMESF) is 47 (active).

For `O=C(CSc1ccc2nnc(-c3ccccc3)n2n1)N1CCCc2ccccc21`, which fluorescence (KMESF) is on record?
Its fluorescence (KMESF) is 76 (active).

For `CC(C)(C)NC(=O)NCc1ccco1`, which fluorescence (KMESF) is on record?
Its fluorescence (KMESF) is 6.

From PubChem BioAssay AID1775 (NMMLSC, 2009)
